Measured values reported in PubChem BioAssay (Tox21).
Records with an inconclusive call do not appear. A number with no mark means an inactive call. Activity calls are given as the source filed them. The call rests on the fitted dose curve; in most records, active means well fitted curve in the direction sought with a large enough effect in the repeat runs; inconclusive means weak or mixed curves; inactive means no such curve, though single readings can be large; an effect the other way counts as inactive or inconclusive.

assay: qHTS assay for identifying genotoxic compounds that show differential cytotoxicity against isogenic chicken DT40 cell lines with known DNA damage response pathways - Rev3 mutant cell line (AID 743014); conditions: chicken DT40 Rev3-/- viability, CellTiter-Glo, 40 h; series mostly up to 68.4 µM; activity, negative = cytotoxicity: at the top concentration; further: nearly all actives have a fitted effect of over 55% in size
On the % scale 0 is the no-effect control and ±100 the full control effect; potency means the concentration at half of the fitted maximal effect.

| Compound | Potency | activity, negative = cytotoxicity |
| --- | --- | --- |
| NC(=NCCCCCCN=C(N)/N=C(\N)Nc1ccc(Cl)cc1)/N=C(\N)Nc1ccc(Cl)cc1 | 15.3 µM (active) [middle of 5 runs] | – |
| CN(C/C=C/C#CC(C)(C)C)Cc1cccc2ccccc12 | – | 9.23% |
| O=c1cccccc1O | 27.8 µM (active) | – |
| CC1=C(C(=O)OC(C)C)C(c2cccc([N+](=O)[O-])c2)C(C(=O)OC2CN(C(c3ccccc3)c3ccccc3)C2)=C(N)N1 (stereo not drawn) | 18.8 µM (active) | – |
| Cc1cc(=O)oc2cc(N(C)C)ccc12 | 54.5 µM (active) | – |
| CCOc1ccc2nc3cc(N)ccc3c(N)c2c1 | 26.6 µM (active) | – |
| O=C(NOCC1CC1)c1ccc(F)c(F)c1Nc1ccc(I)cc1Cl | 29.8 µM (active) | – |
| Cc1c(C)c2c(c(C)c1OC(=O)CCC(=O)O)CC[C@@](C)(CCC[C@H](C)CCC[C@H](C)CCCC(C)C)O2 | inactive | – |
| Oc1ccc2c(c1)-c1ccccc1C2 | 54.5 µM (active) | – |
| CC(C)(C)C(=O)OCOC(=O)[C@@H]1N2C(=O)[C@@H](NC(=O)[C@H](N)c3ccccc3)[C@H]2SC1(C)C | – | 15.8% [at 31.4 µM] |
| Cc1cc(C2CCCCC2)n(O)c(=O)c1 | 1.14 µM (active) | – |
| O=[N+]([O-])c1cc([N+](=O)[O-])c2ccc(S(=O)(=O)O)cc2c1O | – | 4.29% |
| O=C(c1ccc(F)cc1)C1CCN(CCn2c(=O)[nH]c3ccccc3c2=O)CC1 | – | 0.321% |
| CCC1OCC(COc2ccc(Oc3ccccc3)cc2)O1 (stereo not drawn) | – | -17.1% |
| OCCCCCCCCCCCCBr | 3.92 µM (active) | – |
| O=C(Oc1ccccc1)c1ccccc1C(=O)Oc1ccccc1 | 34.4 µM (active) | – |
| O=C1CCCCCN1SSN1CCCCCC1=O | 19.3 µM (active) | – |
| O=c1[nH]cnc2nc[nH]c12 | – | 0.184% |
| CCC(Cl)C(Cl)C(Cl)CC(Cl)C(Cl)C(C)Cl (stereo not drawn) | 54.5 µM (active) | – |
| CCN(C(=O)N(CC)c1ccccc1)c1ccccc1 | 7.7 µM (active) | – |
| CO[Si](CCCNc1ccccc1)(OC)OC | 15.4 µM (active) | – |
| O=C(Nc1ccc(Oc2ccc(Cl)cc2)c(Cl)c1)c1cc(I)cc(I)c1O | – | -6.35% |

assay: qHTS assay for identifying genotoxic compounds that show differential cytotoxicity against isogenic chicken DT40 cell lines with known DNA damage response pathways - Rad54/Ku70 mutant cell line (AID 743015); conditions: DT40 Rad54/Ku70 mutant viability, CellTiter-Glo, 40 h; series mostly up to 66.8 µM; activity change, negative = cytotoxicity: at the top concentration; further: nearly all actives have a fitted effect of over 60% in size

| Compound | Potency | activity change, negative = cytotoxicity |
| --- | --- | --- |
| NC(=NCCCCCCN=C(N)/N=C(\N)Nc1ccc(Cl)cc1)/N=C(\N)Nc1ccc(Cl)cc1 | 17.1 µM (active) [middle of 5 runs] | – |
| O=c1cccccc1O | 55.5 µM (active) | – |
| CCOc1ccc2nc3cc(N)ccc3c(N)c2c1 | 26.6 µM (active) | – |
| CC(=O)SC[C@@H](Cc1ccccc1)C(=O)NCC(=O)OCc1ccccc1 | – | -20.8% [at 30.7 µM] |
| CN(C)c1ccc(C2(c3ccc(N(C)C)cc3)OC(=O)c3cc(N(C)C)ccc32)cc1 | 15.3 µM (active) | – |
| C=C(C)C(=O)OCC[N+](C)(C)C | 38.4 µM (active) | – |
| Nc1ccc2cc(S(=O)(=O)O)cc(O)c2c1N=Nc1ccccc1C(F)(F)F | – | -14.6% |
| O=C1CCCc2c1cc1ccc3cccc4ccc2c1c34 | – | 0.0562% [at 95.1 µM] |
| NC(=O)NS(=O)(=O)c1ccc(N)cc1 | – | -1.03% |
| CCC(C)(C)C1CCCCC1OC(C)=O (stereo not drawn) | – | -0.606% |
| O=c1[nH]cnc2nc[nH]c12 | – | 14.6% |
| CCC(Cl)C(Cl)C(Cl)CC(Cl)C(Cl)C(C)Cl (stereo not drawn) | 54.5 µM (active) | – |
| CCCN(CCC)c1c([N+](=O)[O-])cc(C(F)(F)F)c(N)c1[N+](=O)[O-] | 12.2 µM (active) | – |
| CNCc1cc(F)ccc1Oc1ccc(Cl)c(Cl)c1 | 13.7 µM (active) | – |

assay: qHTS assay to identify small molecule antagonists of the androgen receptor (AR) signaling pathway - cell viability counter screen (AID 743033; further: nearly all actives have a fitted effect of over 45% in size); conditions: AR-bla HEK293 viability, CellTiter-Glo luminescence, 16 h; series mostly up to 58.5 µM; activity change, negative = cytotoxicity: at the top concentration

| Compound | activity change, negative = cytotoxicity | Potency |
| --- | --- | --- |
| CN(C/C=C/C#CC(C)(C)C)Cc1cccc2ccccc12 | 0.374% | – |
| O=c1cccccc1O | – | 44.5 µM (active) |
| O=Cc1cc(O)ccc1Br | -6.48% [at 78.9 µM] | – |
| C/C=C(\C)C(=O)OCc1ccccc1 | 1.02% | – |
| Cc1cc(=O)oc2cc(N(C)C)ccc12 | 2.36% | – |
| CCOc1ccc2nc3cc(N)ccc3c(N)c2c1 | -1.54% | – |
| CC(=O)SC[C@@H](Cc1ccccc1)C(=O)NCC(=O)OCc1ccccc1 | -9.69% [at 27 µM] | – |
| CN(C)c1ccc(C2(c3ccc(N(C)C)cc3)OC(=O)c3cc(N(C)C)ccc32)cc1 | 0.391% | – |
| Clc1ccc2n[nH]nc2c1 | 2.51% | – |
| C=C(C)C(=O)OCC[N+](C)(C)C | -1.52% | – |
| Cc1c(C)c2c(c(C)c1OC(=O)CCC(=O)O)CC[C@@](C)(CCC[C@H](C)CCC[C@H](C)CCCC(C)C)O2 | – | inactive |
| Nc1ccc2cc(S(=O)(=O)O)cc(O)c2c1N=Nc1ccccc1C(F)(F)F | 2.28% | – |
| Cc1cc(C2CCCCC2)n(O)c(=O)c1 | 5.5% [at 27 µM] | – |
| O=[N+]([O-])c1cc([N+](=O)[O-])c2ccc(S(=O)(=O)O)cc2c1O | -19.9% | – |
| CC(C)=CCOc1ccc(/C=C/C(=O)c2ccc(OCC=C(C)C)cc2OCC(=O)O)cc1 | 0.731% | – |
| O=C1CCCc2c1cc1ccc3cccc4ccc2c1c34 | 1.82% [at 78.9 µM] | – |
| C[n+]1ccn(Cc2ccccc2)c1 | -0.571% | – |
| CC(C)(C)CC(C)(C)c1ccc(O)c(Cc2ccc(Cl)cc2Cl)c1 | -6.02% | – |
| O=C(c1ccc(F)cc1)C1CCN(CCn2c(=O)[nH]c3ccccc3c2=O)CC1 | 5.45% | – |
| CCC1OCC(COc2ccc(Oc3ccccc3)cc2)O1 (stereo not drawn) | -27.2% | – |
| CCC(C)(C)C1CCCCC1OC(C)=O (stereo not drawn) | 3.28% | – |
| O=C(c1ccc(O)cc1O)c1ccc(O)cc1O | – | inactive |
| O=c1[nH]cnc2nc[nH]c12 | 1.72% | – |
| CCC(Cl)C(Cl)C(Cl)CC(Cl)C(Cl)C(C)Cl (stereo not drawn) | 2.51% | – |
| CCN(C(=O)N(CC)c1ccccc1)c1ccccc1 | -29.9% | – |
| CO[Si](CCCNc1ccccc1)(OC)OC | 4.1% | – |
| O=C(Nc1ccc(Oc2ccc(Cl)cc2)c(Cl)c1)c1cc(I)cc(I)c1O | 4.01% | – |
